FBW7 activator = human FBW7 E3 ligase activation, primary screen; Q969H0; normalized activity (activation), % at 26.1 µM; AlphaScreen FBW7–phospho-cyclin E peptide binding, activator screen; 650,000 tested, 0.13% active; in the data active = normalized activity above about 1.9%;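 also: purified mutant Fbw7 with reduced substrate affinity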
GPR151 ag = human GPR151 activation. Q8TDV0. PathHunter beta-arrestin GPR151 cells, luminescence. activation, % at 11.2 µM. 650,000 tested, 1% active. AID 1508602; in the data active = activation above about 4.9%
Target sequence (Q8TDV0 whole entry, looked up): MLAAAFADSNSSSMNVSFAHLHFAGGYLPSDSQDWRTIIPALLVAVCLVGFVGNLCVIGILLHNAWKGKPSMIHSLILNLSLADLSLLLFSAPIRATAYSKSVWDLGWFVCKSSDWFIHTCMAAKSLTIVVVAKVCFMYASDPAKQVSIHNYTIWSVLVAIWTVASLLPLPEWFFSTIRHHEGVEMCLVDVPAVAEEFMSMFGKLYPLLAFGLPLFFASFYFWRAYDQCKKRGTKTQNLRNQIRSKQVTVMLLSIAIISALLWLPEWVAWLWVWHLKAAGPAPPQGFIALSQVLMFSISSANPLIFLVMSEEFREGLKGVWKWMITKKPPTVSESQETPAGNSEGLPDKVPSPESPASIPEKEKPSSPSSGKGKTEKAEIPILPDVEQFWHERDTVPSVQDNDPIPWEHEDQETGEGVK
TEAD-YAP block = TEAD-YAP interaction inhibition; HEK-TIYL cells, TEAD-Gal4/YAP UAS-luciferase luminescence; inhibition, % at 9.12 µM; 640,000 tested, 1.4% active; in the data active = inhibition above about 32%
MITF inh = human MITF inhibition, primary screen | AlphaScreen MITF homodimerization, bead proximity signal | AID 1259374 | 650,000 tested, 0.91% active | inhibition, % at 2.6 µM; in the data active = inhibition above about 50%
MITF confirm = human MITF inhibition, confirmation. shares compounds with MITF inh. AlphaScreen MITF homodimerization, biotin/His-MITF beads. inhibition, % at 2.6 µM. 4,700 tested, 16% active. AID 1259372;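 active = inhibition above a cutoff derived from the DMSO control wells, cut at about 28% in these data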;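 also: inhibitors lower the bead chemiluminescence by keeping MITF from dimerizing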
AS interf ctr = counter-screen: compounds optically interfering with AlphaScreen. inhibition, % at 2.6 µM. LysRS AlphaScreen counterscreen, signal interference, triplicate. 4,700 tested, 7.6% active. AID 1259376. shares compounds with MITF inh;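 active = inhibition above a cutoff derived from the DMSO control wells, cut at about 30% in these data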
Hits are given with their value; . = inactive; / = no result shown. A selection: hits, their analogues and other compounds. The true share with any hit is near 3.4%.

SMILES	FBW7 activator	GPR151 ag	TEAD-YAP block	MITF inh	MITF confirm	AS interf ctr
CC(C)n1cnc2c(NCc3ccccc3)nc(-c3ccc(C(=O)NC4CC4)cc3)nc21	.	.	.	.	/	/
CCOc1ccccc1NC(=O)NCc1nc(-c2ccncc2)n[nH]1	.	.	.	.	/	/
CCC(C)c1ccccc1OCCNC(C)C (centres undefined)	.	.	.	85.4	.	.
O=C(NCCO)c1ccnc(N2CCN(c3ccccn3)CC2)c1	.	.	.	.	/	/
COc1ccc(C(=O)C2CCCN(C(=O)c3c(C)nc4ncccn34)C2)c(C)c1 (centres undefined)	.	.	.	.	/	/
CCOc1cc(CN2CCN(Cc3c[nH]c4ccccc34)CC2)ccc1OC	.	.	.	60	.	.
COc1ccc(CNC(=O)c2cc(-c3cn[nH]c3)ccc2NC(=O)C2COc3ccc(OC)cc3C2)cc1 (centres undefined)	.	.	.	.	/	/
O=C(c1cccnc1)N1CCN(Cc2cccc(Oc3ccccc3)c2)CC1	.	.	.	70	.	.
COc1cc(CN2CCN(Cc3cc(OC)c(OC)c(OC)c3)CC2)c([N+](=O)[O-])cc1OC	.	.	.	58	.	.
Cc1ccc(/C=N/Nc2cccc(C(=O)O)c2)o1	.	.	.	59	.	.
O=C(CN1CCN(C/C=C/c2ccccc2)CC1)NCc1ccccc1	.	.	.	73	.	.
O=C(O)c1cccc(S(=O)(=O)N2CCC(c3nc4ccc(Cl)cc4[nH]3)CC2)c1	.	.	.	69.1	.	.
O=C(CN1CCN(c2ccccn2)CC1)N(Cc1ccccc1)Cc1ccccc1	.	.	.	91	.	.
O=C(CN1CCN(c2ccccc2F)CC1)N1CCCc2ccccc21	.	.	.	52.5	.	.
COc1ccc(CN2CCN(Cc3ccccc3F)CC2)c(OC)c1	.	.	.	81.1	.	.
CCOC(=O)N1CCc2c(sc(NC(=O)/C=C/c3ccccc3Cl)c2C#N)C1	.	.	.	.	/	/
Cc1cc(Cl)c(OCCN2CCNCC2)c(Br)c1	.	.	.	76	.	.
Cc1cc(C)c(OCCCCN2CCNCC2)c(Cl)c1	.	.	.	70	.	.
CCOC(=O)c1c(C)[nH]c(C(=O)COC(=O)COc2ccc(C(C)=O)cc2OC)c1C	.	.	.	.	/	/
COc1ccc(CNC(=O)c2ccc(OC(C)C)cc2)cc1	.	.	.	.	/	/
CS(=O)(=O)Nc1ccc(C(=O)NCc2ccccn2)cc1	.	.	.	70.0	.	.
O=C(CSCc1ccccc1F)NC1CCCC1	.	.	.	.	/	/
CCOc1ccc(-n2c(SCC(=O)NCc3ccco3)nc3n[nH]c(C)c3c2=N)cc1	.	.	.	.	/	/
COCC(=O)N1CCN(Cc2csc(-c3ccccc3)n2)CC1	.	.	.	.	/	/
CC(C)(C)OC(=O)NC1CCN(C(=O)Nc2ccc(Cl)c(C(F)(F)F)c2)CC1	.	.	.	.	/	/
SMILES	FBW7 activator	GPR151 ag	TEAD-YAP block	MITF inh	MITF confirm	AS interf ctr
Cc1ccc(OCCN2CCOCC2)c([N+](=O)[O-])c1	.	.	.	.	/	/
O=C(NCc1ccccc1)NC1(C(=O)N2CCCC2)CCCCC1	.	.	.	68	.	32
O=C1NC(=O)C(=Cc2ccccc2I)C(=O)N1	.	.	.	55	.	.
CCc1ccc(N2C(=O)NC(=O)/C(=C\c3ccc(I)o3)C2=O)cc1	.	.	.	.	/	/
O=C(NC(=S)NC(=O)c1ccccc1F)c1ccccc1F	.	.	.	.	/	/
CCOc1cc(/C=N/N=C2/NC(=O)CS2)ccc1OC(=O)c1ccc(OC)cc1	.	.	.	.	/	/
NCCNCCNCCN	.	.	.	91	70	100
COc1ccccc1COCC(O)CNCC1(N2CCCCC2)CCCCC1 (centres undefined)	.	.	.	68	.	.
Cn1nnnc1SCC(=O)NCc1cccs1	.	.	.	.	/	/
c1ccc(CCCN2CCN(Cc3ccco3)CC2)cc1	.	.	.	55	.	.
CC(=O)Nc1nc(-c2ccc(C)cc2C)cs1	.	.	.	.	/	/
O=[N+]([O-])c1ccc(CN2CCC(N3CCN(c4ccccc4)CC3)CC2)cc1	.	.	.	78	.	.
CCCCN1COc2c(cc(Cl)c3cccnc23)C1	.	.	41	78	73	100
O=C(c1cccnc1)N1CCN(Cc2ccc([N+](=O)[O-])cc2)CC1	.	.	.	.	/	/
COc1ccc(C)cc1NC1CCCCC1	.	.	.	76.6	.	.
O=[N+]([O-])c1ccc(S(=O)(=O)Nc2cccc3ccccc23)cc1	.	.	.	.	/	/
COc1ccc(CC(=O)NNC(=O)c2ccco2)cc1	.	.	.	.	/	/
CC(C)(C)NC(=O)COC(=O)Cc1ccc(Cl)cc1	.	.	.	116	.	.
Cc1ccc(NN=c2c(=O)c3ccccc3c2=O)cc1	.	.	.	.	/	/
OCCC1CCCCN1c1ccnc2c(-c3ccoc3)cnn12 (centres undefined)	.	.	.	.	/	/
Cc1cc(Oc2nnnn2-c2ccc(C(N)=O)cc2)ccc1Cl	.	.	.	.	/	/
O=C(Nc1ccc(-c2ccc3nnc(-c4ccncc4)n3n2)cc1)c1ccc(Cl)cc1	.	.	.	.	/	/
Cc1cc(NC(=O)CN(C)CCOc2ccccc2)ccc1Br	.	.	.	.	/	/
CC(C)Oc1ccc(Br)cc1C(=O)N/N=C/c1ccc(O)cc1	.	.	.	.	/	/
CCS(=O)(=O)N1CCN(Cc2cccnc2)CC1	.	.	.	78.3	.	.
SMILES	FBW7 activator	GPR151 ag	TEAD-YAP block	MITF inh	MITF confirm	AS interf ctr
Cc1nnc2c(Nc3ccccc3N3CCCCC3)nc3ccccc3n12	.	.	.	.	/	/
CCOC(=O)c1sc2nc(SCC(=O)Nc3cccc(C)c3)n(N)c(=O)c2c1C	.	.	.	.	/	/
Clc1ccc(OCCOCCn2cncn2)cc1Cl	.	.	.	79.5	.	.
O=C(NCC1Cc2cc(-c3cnccn3)ccc2O1)c1cccc(N2CCCC2=O)c1 (centres undefined)	.	.	.	51.9	.	.
CC(C)CCC1(C)NC(=O)N(CC(=O)Nc2cccc(C#N)c2)C1=O (centres undefined)	.	.	.	.	/	/
COc1cccc(N2CCN(CC(O)COCC3=CCC4CC3C4(C)C)CC2)c1 (centres undefined)	.	.	.	73	.	.
O=C(CSc1nc(NC2CCCCC2)c2ccccc2n1)NC1CCCCC1	.	.	.	58.3	.	.
O=C(/C=C/c1ccc(Br)cc1)Nc1ccccc1[N+](=O)[O-]	.	.	.	.	/	/
CC(=O)c1ccc(NC(=O)CSc2nnc3[nH]c(=O)c(C)c(C)n23)cc1	.	.	.	56.3	.	.
COc1ccccc1CNC(=O)c1c[nH]c2cc(-c3cn[nH]c3)ccc12	.	.	.	.	/	/
COC(=O)c1ccc2c(c1)C1C=CCC1C(c1ccc([N+](=O)[O-])cc1)N2 (centres undefined)	.	.	.	.	/	/

Source: PubChem
